# According to PubChem BioAssay (NCI):
# Values joined by “and” are separate entries in the source; they are usually repeats but may differ in a detail not shown here. Equal entries are not always repeated. Compounds without any hit were thinned out: in the full panel of roughly 83,000, 20% have a hit.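 Each cell line was grown in a 96-well plate and treated with one concentration of compound for 48 hours. Values below 10 were considered active.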 A number with no mark means an inactive call. Active and inactive are the calls of the source.
# Test system: DU-145 prostate
# Test: NCI-60 one-dose screen, 48 h (100 = growth as untreated, 0 = no growth, -100 = all killed)
# Conditions: 10 µM unless noted
row,SMILES,growth
1,Cc1c(C(C)(C)O)cn2ncnc(Oc3ccc(NC(=O)Nc4ccc(Cl)c(C(F)(F)F)c4)cc3)c12,57.6%
2,Cc1ccc(C(=O)N(CCCN)[C@@H](c2nc3cc(Cl)ccc3c(=O)n2Cc2ccccc2)C(C)C)cc1,1.24% (active)
3,O=c1ccc2nc(-c3ccccn3)nn(-c3ccccc3)c-2c1,91%
4,COc1ccc(-c2ccc(-c3ccc(C(=N)N)cn3)o2)cc1Cl,46.5%
5,Cc1ccc(Nc2nc(-c3cc(O)c(C)c(C)c3O)cs2)cc1,97.3%
6,COC(=O)/C=C1/SC(N2N=C(c3cccs3)CC2c2ccc(F)cc2)=NC1=O (stereo not drawn),31%
7,COC(=O)c1[nH]nc(OC)c1C1(C(C#N)c2nc3ccccc3s2)CCCc2ccccc21 (stereo not drawn),108%
8,CCOC(=O)c1c(-c2ccc(C)cc2)c(C#N)c(=O)n(-c2cccc(C(F)(F)F)c2)c1N,108%
9,COc1cc2nc3cc([N+](=O)[O-])ccc3c(NCCNCC(C)(C)O)c2cc1OC,-8.55% (active)
10,Cc1ccc(C(=O)Nc2ccc(CN3CCN(C)CC3)c(C(F)(F)F)c2)cc1C#Cc1cnc(N)cc1C#N,-53.1% (active)
11,OCCN1CCN(CC/C=C2\c3ccccc3Sc3ccc(Cl)cc32)CC1,17.1% and 65%
12,CCCCCCNC(=O)Oc1ccc(/C(=C(/CC)Cc2ccccc2)c2ccc(OCCCN(C)C)cc2)cc1,89.4%
13,O=c1cc(N/N=C/c2ccc(F)cc2)c2cc(Cl)ccc2[nH]1,102%
